Data: PubChem BioAssay (NCATS)
A number with no mark means an inactive call. Active and inactive are the calls of the source. The call rests on the fitted dose curve; in most records, active means well fitted curve in the direction sought with a large enough effect; inactive means no such curve, though single readings can be large or run the other way.

molecular target: Alpha-galactosidase (Coffea arabica) (UniProt Q42656); test: Counterscreen for Glucocerebrosidase Inhibitors: qHTS Assay for Coffee Bean alpha-Galactosidase at pH 5.9 (AID 998); conditions: coffee bean alpha-galactosidase enzyme assay; series mostly up to 76.9 µM; activity, negative = inhibition: at the top concentration;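 further: plate controls were uninhibited enzyme for no effect and no-enzyme basal signal for full effect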
Sequence (Q42656 whole entry, looked up): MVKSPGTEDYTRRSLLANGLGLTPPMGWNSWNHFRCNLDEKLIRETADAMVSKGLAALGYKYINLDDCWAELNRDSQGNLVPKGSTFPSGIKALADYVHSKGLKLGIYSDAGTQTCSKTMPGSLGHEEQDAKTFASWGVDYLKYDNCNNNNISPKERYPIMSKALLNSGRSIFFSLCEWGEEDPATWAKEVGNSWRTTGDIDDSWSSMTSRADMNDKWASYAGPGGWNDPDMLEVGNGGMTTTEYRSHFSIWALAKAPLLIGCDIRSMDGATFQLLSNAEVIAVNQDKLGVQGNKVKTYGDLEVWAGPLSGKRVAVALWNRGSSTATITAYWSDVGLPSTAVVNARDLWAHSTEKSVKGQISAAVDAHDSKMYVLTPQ
How it was run: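 Green coffee bean enzyme (2 nM final) was incubated with compounds (0.7 nM–77 uM) and 4-methylumbelliferyl alpha-D-galactopyranoside (80 uM) in citrate buffer pH 5.9, 20 min at room temperature. High-pH stop; fluorescence 365/440 nm; AC50 from Hill fits.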

Structure (SMILES)	activity, negative = inhibition	outcome
NC(=O)OCC(COC(N)=O)c1ccccc1	1.61%	
CCC1(c2ccccc2)C(=O)NCNC1=O	-2.69%	
COC(=O)[C@H]1[C@H]2C[C@@H]3c4[nH]c5cc(OC)ccc5c4CCN3C[C@H]2C[C@@H](OC(=O)c2cc(OC)c(OC)c(OC)c2)[C@@H]1OC	-7.19%	
NC12CC3CC(CC(C3)C1)C2	2.06%	
Cc1[nH]c(=O)c(C#N)cc1-c1ccncc1	3.68%	
CCCNC(=O)NS(=O)(=O)c1ccc(Cl)cc1	-1.77%	
CC/C(=C(\c1ccccc1)c1ccc(OCCN(C)C)cc1)c1ccccc1	-5.14%	
NC[C@H](O)c1ccc(O)c(O)c1		inactive
CCOC(=O)c1ncn2c1CN(C)C(=O)c1cc(F)ccc1-2	-0.989%	
OCCN1CCN(CCCN2c3ccccc3Sc3ccc(Cl)cc32)CC1	0.319%	
NNc1nncc2ccccc12	4.09%	
CC1=C(/C=C/C(C)=C/C=C/C(C)=C/C(=O)Nc2ccc(O)cc2)C(C)(C)CCC1	-8.62%	
CC(C)OC(=O)C(C)(C)Oc1ccc(C(=O)c2ccc(Cl)cc2)cc1	-2.54%	
CN[C@H]1CC[C@@H](c2ccc(Cl)c(Cl)c2)c2ccccc21	-2.76%	
CNCCCC1c2ccccc2C=Cc2ccccc21	-2.52%	
C[C@](N)(Cc1ccc(O)c(O)c1)C(=O)O	-0.582%	

Structure (SMILES)	activity, negative = inhibition	outcome
CC(=O)CCCCn1c(=O)c2c(ncn2C)n(C)c1=O	1.26%	
Clc1ccc2c(c1)C(N1CCNCC1)=Nc1ccccc1O2	-1.41%	
CN(Cc1cnc2nc(N)nc(N)c2n1)c1ccc(C(=O)N[C@@H](CCC(=O)O)C(=O)O)cc1	-1.75%	
Cc1cn([C@H]2C=C[C@@H](CO)O2)c(=O)[nH]c1=O	2.02%	
CN(C)CCCN1c2ccccc2CCc2ccc(Cl)cc21	-2.77%	
CC(C)C(=O)Nc1ccc([N+](=O)[O-])c(C(F)(F)F)c1	0.672%	
CN(C)CC/C=C1\c2ccccc2COc2ccccc21	1.05%	
NC(=O)NO	2.38%	
CC[N+](CC)(CC)CC	2.92%	
Cc1nc2n(c(=O)c1CCN1CCC(c3noc4cc(F)ccc34)CC1)CCCC2	-1.24%	
Cc1cnc(C(=O)NCCc2ccc(S(=O)(=O)NC(=O)NC3CCCCC3)cc2)cn1	2.11%	
Cc1cn[nH]c1	-0.991%	
O=C(CCCN1CCC(O)(c2ccc(Cl)cc2)CC1)c1ccc(F)cc1	-2.56%	
NS(=O)(=O)Cc1noc2ccccc12	2.45%	
CN(C)c1nc(N(C)C)nc(N(C)C)n1	0.0404%	
Fc1ccc([C@@H]2CCNC[C@H]2COc2ccc3c(c2)OCO3)cc1	-3.4%	
